Reference: the supplement of paper PMC7366291
Structures can show the parent of a compound that is named as a salt. ± gives the standard deviation or the standard deviation of the averaged measurements.

Tests used:
Conditions in all cases: 25 µM; exposure: 24-48 hpf
[1] = test system: Danio rerio Tg(wt1b:EGFP) embryo, pronephros; experiment: glomerular separation, fold change vs DMSO control; higher = glomeruli further apart (abnormal)
How it was run: (§1)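 Dechorionated Tg(wt1b:EGFP) zebrafish embryos were incubated at 28.5°C from 24 to 48 hpf with 25 μM compound in HEPES-buffered E3 containing 0.5% DMSO and 0.003% PTU. Distances and angles between 16 manually set points on maximum projections of dorsal pronephros images were measured in Fiji, with values over 2 SD from the feature mean excluded. Each feature is a fold change relative to the mean of same-day DMSO-treated embryos.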

[2] = test system: Danio rerio Tg(wt1b:EGFP) embryo, pronephros; experiment: glomerular width (mean of left and right), fold change vs DMSO control; higher = wider glomerulus
How it was run: as §1

[3] = test system: Danio rerio Tg(wt1b:EGFP) embryo, pronephros; experiment: fraction of imaged embryos annotated as normal kidney; higher = less nephrotoxic; extreme values may be limits of the assay
How it was run: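 Dechorionated Tg(wt1b:EGFP) zebrafish embryos were incubated with 25 μM compound in 0.5% DMSO, 5 mM HEPES-buffered E3 and 0.003% PTU from 24 to 48 hpf at 28.5°C. Pronephroi were then imaged by widefield fluorescence, and the fraction of embryos per treatment assigned by hand to the normal-kidney category is given.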

[4] = test system: Danio rerio Tg(wt1b:EGFP) embryo, pronephros; experiment: pronephric angle neck segment to proximal convoluted tubule (mean of left and right), fold change vs DMSO control; higher = larger pronephric angle
How it was run: as §1

Row | Compound | glomerular separation [1] | glomerular width [2] | fraction of imaged embryos annotated as normal kidney [3] | pronephric angle neck segment [4]
1 | CCCCC[C@H](O)/C=C/[C@H]1[C@H](O)CC(=O)[C@@H]1CCCCCCC(=O)O [Alprostadil] | 1.21 ± 0.52 | 0.867 ± 0.036 | 0.75 | 1.09 ± 0.047
2 | CCC[C@H](N[C@@H](C)C(=O)N1[C@H](C(=O)O)C[C@@H]2CCCC[C@@H]21)C(=O)OCC [Perindopril] | 0.827 ± 0.34 | 1.09 ± 0.028 | 0.917 | 0.98 ± 0.026
3 | Nc1nnc(-c2cccc(Cl)c2Cl)c(N)n1 [Lamotrigine] | 0.99 ± 0.4 | 0.999 ± 0.016 | 0.9 | 0.998 ± 0.039
4 | CNCC(O)c1ccc(O)c(O)c1 (stereo unspecified) [Racepinephrine hydrochloride] | 0.935 ± 0.21 | 0.946 ± 0.011 | 0.667 | 0.998 ± 0.035
5 | CCN(CCCc1ccccc1)CCCc1ccccc1 [Alverine citrate salt] | 0.843 ± 0.21 | 1.02 ± 0.044 | 0.75 | 0.942 ± 0.035
6 | CN(C)CCCN1c2ccccc2CCc2ccc(Cl)cc21 [Clomipramine hydrochloride] | 1.18 ± 0.38 | 0.947 ± 0.035 | 0.667 | 1.06 ± 0.014
7 | CN1CCCN=C1/C=C/c1cccs1 [Pyrantel tartrate] | 0.9 ± 0.18 | 0.937 ± 0.024 | 0.917 | 1.074 ± 0.0072
8 | CNc1ncnc2c1ncn2[C@@H]1O[C@H](CO)[C@@H](O)[C@H]1O [N6-methyladenosine] | 0.849 ± 0.21 | 1.05 ± 0.029 | 1 | 1.01 ± 0.065
9 | COc1cccc2c1C(=O)c1c(O)c3c(c(O)c1C2=O)C[C@@](O)(C(C)=O)C[C@@H]3O[C@H]1C[C@H](N)[C@H](O)[C@H](C)O1 [Daunorubicin hydrochloride] | 0.979 ± 0.36 | 1.03 ± 0.019 | 0.917 | 1.04 ± 0.025
10 | Nc1nc(=S)c2ncn([C@@H]3O[C@H](CO)[C@@H](O)[C@H]3O)c2[nH]1 [Thioguanosine] | 1.01 ± 0.38 | 1.02 ± 0.012 | 0.917 | 1.03 ± 0.036
11 | COc1ccc(C(Cl)=C(c2ccc(OC)cc2)c2ccc(OC)cc2)cc1 [Chlorotrianisene] | 0.709 ± 0.16 | 1.028 ± 0.007 | 1 | 0.953 ± 0.013
12 | Nc1ccn([C@@H]2O[C@H](CO)[C@@H](O)C2(F)F)c(=O)n1 [Gemcitabine] | 0.851 ± 0.34 | 0.99 ± 0.053 | 0.917 | 1.03 ± 0.039
13 | Nc1ccc(S(=O)(=O)Nc2ccc(Cl)nn2)cc1 [Sulfachloropyridazine] | 0.92 ± 0.34 | 0.973 ± 0.029 | 0.75 | 1.017 ± 0.0048
14 | CNCC[C@@H](Oc1ccccc1C)c1ccccc1 [Tomoxetine hydrochloride] | 1.04 ± 0.55 | 0.979 ± 0.023 | 0.75 | 1 ± 0.022
15 | CC1(C)O[C@@H]2[C@@H](CO[C@@]3(COS(N)(=O)=O)OC(C)(C)O[C@@H]23)O1 [Topiramate] | 1.18 ± 0.51 | 1.086 ± 0.0046 | 0.583 | 1 ± 0.025
16 | CC(=O)Nc1c(I)c(NC(C)=O)c(I)c(C(=O)O)c1I [Diatrizoic acid dihydrate] | 1.34 ± 0.56 | 1.03 ± 0.016 | 0.583 | 1.05 ± 0.033
17 | Cc1onc(-c2c(Cl)cccc2Cl)c1C(=O)N[C@@H]1C(=O)N2[C@@H]1SC(C)(C)[C@@H]2C(=O)O [Dicloxacillin sodium salt hydrate] | 1.24 ± 0.43 | 1.009 ± 0.0084 | 0.818 | 0.998 ± 0.017
18 | CC(N)CCCC(C)(C)O (stereo unspecified) [Heptaminol hydrochloride] | 1.19 ± 0.48 | 1 ± 0.044 | 0.75 | 0.971 ± 0.023
19 | CC(=O)Nc1ccc(OCC(O)CNC(C)C)cc1 (stereo unspecified) [Practolol] | 1.01 ± 0.36 | 0.986 ± 0.081 | 0.833 | 1.02 ± 0.051
20 | C[C@]1(Cn2ccnn2)[C@H](C(=O)O)N2C(=O)C[C@H]2S1(=O)=O [Tazobactam] | 0.923 ± 0.63 | 1.07 ± 0.018 | 0.75 | 0.985 ± 0.018
21 | O=C(NCCN1CCOCC1)c1ccc(Cl)cc1 [Moclobemide] | 0.89 ± 0.26 | 1.01 ± 0.088 | 0.833 | 0.969 ± 0.011
22 | CNC(=O)c1c(I)c(C(=O)NCC(=O)Nc2c(I)c(C(=O)O)c(I)c(C(=O)NCCO)c2I)c(I)c(N(C)C(C)=O)c1I [Ioxaglic acid] | 0.975 ± 0.39 | 1.03 ± 0.037 | 0.818 | 0.982 ± 0.035
23 | CN1CCC(=C2c3ccccc3C=Cc3ccccc32)CC1 [Cyproheptadine hydrochloride] | 1.28 ± 0.31 | 0.94 ± 0.06 | 0.667 | 1.2 ± 0.081
24 | CCN(CC)C(=S)SSC(=S)N(CC)CC [Disulfiram] | 3.4 ± 1.9 | 0.458 ± 0.05 | 0 | 1.7 ± 0.043
25 | C[C@]12CC[C@@H]3c4ccc(O)cc4CC[C@H]3[C@@H]1C[C@@H](O)[C@@H]2O [Estriol] | 0.626 ± 0.2 | 1.03 ± 0.042 | 0.917 | 1.026 ± 0.0015
26 | C[C@@H](c1ncncc1F)[C@](O)(Cn1cncn1)c1ccc(F)cc1F [Voriconazole] | 0.875 ± 0.21 | 1.02 ± 0.015 | 0.5 | 1.01 ± 0.027
27 | CCC(=O)O[C@]1(C(=O)SCF)[C@H](C)C[C@H]2[C@@H]3C[C@H](F)C4=CC(=O)C=C[C@]4(C)[C@@]3(F)[C@@H](O)C[C@@]21C [Fluticasone propionate] | 1.84 ± 0.75 | 1.27 ± 0.021 | 0.0833 | 1.04 ± 0.079

Row | Compound | glomerular separation [1] | glomerular width [2] | fraction of imaged embryos annotated as normal kidney [3] | pronephric angle neck segment [4]
28 | NC(=O)N1c2ccccc2C=Cc2ccccc21 [Carbamazepine] | 0.842 ± 0.19 | 0.99 ± 0.04 | 0.667 | 0.955 ± 0.025
29 | CC[N+](CC)(CC(=O)Nc1c(C)cccc1C)Cc1ccccc1 [Denatonium benzoate] | 0.973 ± 0.36 | 0.844 ± 0.018 | 0.917 | 0.99113 ± 0.00026
30 | CCOC(=O)OC(C)OC(=O)[C@@H]1N2C(=O)[C@@H](NC(=O)[C@H](N)c3ccccc3)[C@H]2SC1(C)C (stereo partly specified) [Bacampicillin hydrochloride] | 0.948 ± 0.29 | 1.01 ± 0.017 | 0.917 | 0.968 ± 0.034
31 | CCCCOC(=O)c1ccc(N)cc1 [Butamben] | 1.07 ± 0.41 | 1.04 ± 0.12 | 0.917 | 0.9834 ± 0.0087
32 | C#CCN(C)Cc1ccccc1 [Pargyline hydrochloride] | 1.04 ± 0.29 | 1.09 ± 0.052 | 0.833 | 0.95 ± 0.015
33 | CC(C)(C)NCC(O)COc1cccc2c1CCC(=O)N2 (stereo unspecified) [Carteolol hydrochloride] | 1.21 ± 0.32 | 0.909 ± 0.034 | 0.917 | 1.01 ± 0.027
34 | C[C@@H]1CCC[C@H](C)N1NC(=O)c1ccc(Cl)c(S(N)(=O)=O)c1 [Clopamide] | 0.881 ± 0.2 | 1.01 ± 0.02 | 0.917 | 0.98 ± 0.051
35 | Cc1c(N(C)CS(=O)(=O)O)c(=O)n(-c2ccccc2)n1C [Dipyrone] | 0.952 ± 0.36 | 0.936 ± 0.012 | 0.917 | 0.993 ± 0.021
36 | O=C(CCCCCCC(=O)Nc1ccccc1)NO [Vorinostat] | 1.25 ± 0.51 | 0.947 ± 0.056 | 0.667 | 1 ± 0.053
37 | CN1CCN(CC(=O)N2c3ccccc3C(=O)Nc3cccnc32)CC1 [Pirenzepine dihydrochloride] | 1.19 ± 0.65 | 0.9891 ± 0.0015 | 0.75 | 1.03 ± 0.059
38 | O=C(O)c1cccnc1 [Niacin] | 0.706 ± 0.25 | 1.04 ± 0.063 | 0.917 | 0.992 ± 0.032
39 | CCCCc1oc2ccccc2c1C(=O)c1cc(I)c(OCCN(CC)CC)c(I)c1 [Amiodarone hydrochloride] | 2 ± 1.1 | 0.862 ± 0.021 | 0.4 | 1.14 ± 0.13
40 | CCOc1ccccc1OCC1CNCCO1 (stereo unspecified) [Viloxazine hydrochloride] | 1.35 ± 0.55 | 0.9002 ± 0.0018 | 0.833 | 1.04 ± 0.062
41 | CC(C)[C@H](N)C(=O)OCCOCn1cnc2c(=O)nc(N)[nH]c21 [Valacyclovir hydrochloride] | 0.851 ± 0.28 | 1 ± 0.066 | 0.917 | 0.955 ± 0.044
42 | CCCN(CCC)C(=O)C(CCC(=O)O)NC(=O)c1ccccc1 (stereo unspecified) [Proglumide] | 0.949 ± 0.28 | 1.07 ± 0.049 | 0.917 | 1.037 ± 0.006
43 | CCN(CC)C(=O)c1ccc(O)c(OC)c1 [Ethamivan] | 1.08 ± 0.29 | 1.1 ± 0.019 | 0.818 | 1.019 ± 0.0025
44 | CN1CCC(=C2c3ccccc3CC(=O)c3sccc32)CC1 [Ketotifen fumarate] | 0.991 ± 0.29 | 1.06 ± 0.027 | 0.833 | 0.948 ± 0.013
45 | CN(C)[C@@H]1C(O)=C(C(N)=O)C(=O)[C@@]2(O)C(O)=C3C(=O)c4c(O)ccc(Cl)c4[C@@H](O)[C@H]3C[C@@H]12 [Demeclocycline hydrochloride] | 0.928 ± 0.36 | 0.999 ± 0.045 | 0.5 | 1.06 ± 0.013
46 | CCN1CCN(C(=O)N[C@@H](C(=O)N[C@@H]2C(=O)N3C(C(=O)O)=C(CSc4nnnn4C)CS[C@H]23)c2ccc(O)cc2)C(=O)C1=O [Cefoperazone dihydrate] | 1.2 ± 0.23 | 1.01 ± 0.086 | 0.909 | 1.046 ± 0.0064
47 | CC[C@H](C)[C@H](N)C1=N[C@H](C(=O)N[C@@H](CC(C)C)C(=O)N[C@H](CCC(=O)O)C(=O)N[C@H](C(=O)N[C@H]2CCCCNC(=O)[C@H](CC(N)=O)NC(=O)[C@@H](CC(=O)O)NC(=O)[C@H](Cc3cnc[nH]3)NC(=O)[C@@H](Cc3ccccc3)NC(=O)[C@H]([C@@H](C)CC)NC(=O)[C@@H](CCCN)NC2=O)[C@@H](C)CC)CS1 [Bacitracin] | 0.822 ± 0.28 | 0.912 ± 0.019 | 1 | 1.01 ± 0.013
48 | NCCc1cc[nH]n1 [Betazole hydrochloride] | 1.28 ± 0.54 | 0.9705 ± 0.0028 | 0.917 | 1.05 ± 0.012
49 | C[C@@H]1C[C@H]2[C@@H]3C[C@H](F)C4=CC(=O)C=C[C@]4(C)[C@@]3(F)[C@@H](O)C[C@]2(C)[C@@]1(O)C(=O)CO [Flumethasone] | 0.902 ± 0.3 | 1.28 ± 0.012 | 0.417 | 0.977 ± 0.049
50 | CC1(C)O[C@@H]2C[C@H]3[C@@H]4C[C@H](F)C5=CC(=O)C=C[C@]5(C)[C@H]4[C@@H](O)C[C@]3(C)[C@]2(C(=O)CO)O1 [Flunisolide] | 1.26 ± 0.42 | 1.21 ± 0.018 | 0.667 | 0.92856 ± 0.0002
51 | CCN1CCCC1CNC(=O)c1cc(S(N)(=O)=O)ccc1OC (stereo unspecified) [Sulpiride] | 1.08 ± 0.28 | 1.02 ± 0.023 | 0.75 | 0.983 ± 0.032
52 | CC(=O)O[C@]1(C(C)=O)CC[C@H]2[C@@H]3C=C(Cl)C4=CC(=O)[C@@H]5C[C@@H]5[C@]4(C)[C@H]3CC[C@@]21C [Cyproterone acetate] | 1.2 ± 0.46 | 0.931 ± 0.028 | 0.917 | 0.977 ± 0.017
53 | C[N+]1(C)CCC(OC(=O)C(O)(c2ccccc2)C2CCCC2)C1 (stereo unspecified) [Glycopyrrolate] | 1.14 ± 0.48 | 1.02 ± 0.055 | 0.583 | 1.06 ± 0.028
54 | O=C1Cc2cc(CCN3CCN(c4nsc5ccccc45)CC3)c(Cl)cc2N1 [Ziprasidone  Hydrochloride] | 1.5 ± 0.53 | 1.03 ± 0.025 | 0.833 | 1.05 ± 0.04
